According to article PMC4336329 (PLoS ONE, 2015):
Among all 310,000 compounds or so, about 14,000 (4.5%) showed an effect of 50% or more. Effects have a minus sign here. The entries come from a sample that favours strong results as a whole.

Biological target: human ether-à-go-go-related gene (hERG) potassium channel (human, UniProt Q12809)
Test: primary screen, population patch clamp on CHO cells stably expressing hERG; higher = less effect of the substance
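Also: peak tail current of the secondary pulse compared with the same well before compound.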

Chain of human ether-à-go-go-related gene (hERG) potassium channel (Q12809 whole entry, looked up): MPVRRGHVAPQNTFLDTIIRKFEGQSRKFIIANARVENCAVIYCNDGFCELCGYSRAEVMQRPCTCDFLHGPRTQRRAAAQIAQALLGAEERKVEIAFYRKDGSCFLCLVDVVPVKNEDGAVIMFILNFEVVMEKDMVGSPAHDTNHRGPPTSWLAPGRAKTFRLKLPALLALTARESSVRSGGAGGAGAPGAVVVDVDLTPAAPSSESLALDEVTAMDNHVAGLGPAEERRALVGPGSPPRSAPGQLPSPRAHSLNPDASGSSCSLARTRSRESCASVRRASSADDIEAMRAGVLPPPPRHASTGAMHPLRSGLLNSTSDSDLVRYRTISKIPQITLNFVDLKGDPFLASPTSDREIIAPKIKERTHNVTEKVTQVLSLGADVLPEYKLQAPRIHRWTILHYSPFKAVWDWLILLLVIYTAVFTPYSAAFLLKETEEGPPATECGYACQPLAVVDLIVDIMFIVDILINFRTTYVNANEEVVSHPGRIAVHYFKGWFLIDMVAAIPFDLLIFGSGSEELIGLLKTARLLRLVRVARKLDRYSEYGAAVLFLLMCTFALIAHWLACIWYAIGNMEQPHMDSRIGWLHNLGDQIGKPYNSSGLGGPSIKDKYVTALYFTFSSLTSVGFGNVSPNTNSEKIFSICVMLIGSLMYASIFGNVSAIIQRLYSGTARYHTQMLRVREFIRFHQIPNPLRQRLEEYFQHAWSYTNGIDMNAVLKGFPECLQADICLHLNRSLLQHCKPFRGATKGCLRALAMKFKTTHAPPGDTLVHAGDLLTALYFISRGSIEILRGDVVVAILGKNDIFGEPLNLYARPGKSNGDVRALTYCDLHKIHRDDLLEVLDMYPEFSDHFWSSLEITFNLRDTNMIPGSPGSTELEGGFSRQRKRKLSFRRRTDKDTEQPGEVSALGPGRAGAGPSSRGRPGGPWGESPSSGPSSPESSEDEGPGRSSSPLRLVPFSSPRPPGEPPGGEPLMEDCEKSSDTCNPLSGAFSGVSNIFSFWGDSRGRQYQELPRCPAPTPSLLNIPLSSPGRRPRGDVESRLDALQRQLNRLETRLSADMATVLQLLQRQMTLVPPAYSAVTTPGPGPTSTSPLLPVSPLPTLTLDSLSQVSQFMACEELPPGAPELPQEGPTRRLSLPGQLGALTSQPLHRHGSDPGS

Compound | hERG current change (%, negative = inhibition) at 10uM [%]
Cc1ccc(S(=O)(=O)N2CCN(Cc3nc4ccccc4n3C)CC2)cc1 | -53.5
Cc1ccc(-n2nc(C(=O)NN)c(C)c(C#N)c2=O)cc1Cl | 14.5
CCn1cc(C(=O)O)c(=O)c2cc(F)c(N3CCN(C(=S)NC(=O)c4cccc(F)c4)CC3)cc21 | 5.44
O=C(CCCCl)NC1=NN(c2ccccc2)C(=O)C1 | -4.99
COC(=O)C1=C(C(=O)OC)C(c2ccc(OC)c(OC)c2)c2sc(=O)[nH]c2S1 (stereo not shown) | -54.8
CCOC(=O)c1ccccc1NC(=O)COC(=O)C1=COCCO1 | 4.78
COc1cc(Nc2ccc(S(=O)(=O)N3CCN(C)CC3)cc2[N+](=O)[O-])cc(OC)c1 | -28.6
O=C(O)COc1ccc(/C=C2/SC(=S)N(Cc3ccccc3)C2=O)cc1 | 17.3
O=C(O)C(=O)O.c1ccc(-c2cc(N3CCOCC3)nc3ccccc23)cc1 | -11.6
CCOC(=O)C1(CC2CCCCO2)CCN(S(=O)(=O)c2cccc(F)c2)CC1 (stereo not shown) | 29.8
CC(=O)N1CCCC(C(=O)c2ccc3c4c(cccc24)CC3)C1 (stereo not shown) | -8.18
Fc1ccc(-c2cc(C(F)(F)F)nc(NCc3cccs3)n2)cc1 | 14.4
CC(C)n1c(CN2CCN(C(=O)c3ccco3)CC2)nc2c1c(=O)n(C)c(=O)n2C | -7.57
Cc1ccc2ccc(C(Nc3ccccn3)c3ccccc3)c(O)c2n1 (stereo not shown) | -3.72
COc1ccc(-c2cc(C(=O)N3CCN(c4ccccc4OC)CC3)no2)cc1OC | -0.868
Cc1c(C(=O)N2CCCCC2)c(S(=O)(=O)N2CCC(C)CC2)c(C)n1C | 3.48
CCOC(=O)N1CCN(CC(=O)Nc2nc3ccccc3s2)CC1 | -35.5
COc1cccc(N/C(SCc2cccc([N+](=O)[O-])c2)=C(/C#N)C(N)=O)c1 | -19.9
Cc1ccc(C)c(OCCCNC2CCCC2)c1C.O=C(O)C(=O)O | -10.3
CC(C)OC(=O)CC(=O)CSc1nc2c(cc1C#N)CCCCCC2 | -4.33
COc1ccc(CCC(=O)Nc2cc(Cl)ccc2N2CCN(C)CC2)cc1 | -50.1
CCCOP(=O)(OCCC)c1nc(-c2ccccc2)oc1NCc1ccccc1 | 6.49

Compound | hERG current change (%, negative = inhibition) at 10uM [%]
Cc1ccccc1C1c2[nH]c3ccccc3c2CCN1C(=O)c1ccc(=O)n(C)n1 (stereo not shown) | -10.6
COc1cccc(OCCOCCNCCO)c1 | -6.7
COc1ccc(S(=O)(=O)N2CCN(C3Cc4ccccc4C3)CC2)cc1 | 11.8
COc1ccc(/C=N/NC(=O)c2ccncc2)cc1CN1CCCc2ccccc21 | -26.1
Cn1c(CNc2nc3ccccc3n2CCN2CCCCC2)nc2ccccc21 | -65
Cc1ccc(S(=O)(=O)n2c(CN3CCCC(C)C3)nc3ccccc32)cc1 (stereo not shown) | -14.6
COc1nc(NC(C)(C)C)nc(Oc2ccc(=O)n(C)n2)n1 | 16.8
O=C(NCc1ccc(F)cc1)c1cc(S(=O)(=O)N2CCOCC2)ccc1F | -20.6
CCCOc1ccc(C(=O)CCC(=O)OCC(=O)Nc2ccc(Oc3ccccc3)cc2)cc1 | -13.3
CC(C)C(=O)N1CCN(c2ccccc2NC(=O)c2cc([N+](=O)[O-])ccc2N2CCOCC2)CC1 | -67.2
COc1ccc(OC)c(N2CC(O)(c3cccs3)[N+]3=C2SCCC3)c1.[Br-] (stereo not shown) | -50.5
C(=N\c1nc2ccccc2n1CCN1CCOCC1)/c1cccs1 | -20.7
CCn1c(-c2ccc(N(C)C)cc2)nc2ccccc21 | -50.3
O=C(N/C(=C/c1cccs1)C(=O)N1CCCC1)c1ccccc1 | 6.44
C=CCn1c(SCCCCCC)nc(O)cc1=O | -4
Cc1ccc(NC(=O)COC(=O)c2cc(=O)c3ccccc3o2)cc1F | 12.9
Cc1ccccc1-c1noc(-c2ccc(Cl)cc2)n1 | 25.1
COc1ccc(-n2c(SCCNCCO)nc3sc4c(c3c2=O)CCCC4)cc1 | -55.7
CCN(CC)S(=O)(=O)c1ccc(S(=O)(=O)N2CCN(CCC#N)CC2)cc1 | 8.45
CCCN(CC1CC1)C(=O)COC(=O)c1oc2c(F)cccc2c1C | -52.8
CC(=NCc1cccnc1)c1c(O)n(-c2ccc(C)cc2)c(=O)[nH]c1=O | -8.92
COc1ccccc1C(=O)NCCC(=O)Nc1nc2ccccc2[nH]1 | -12.6

Compound | hERG current change (%, negative = inhibition) at 10uM [%]
COC(=O)Cn1c(CN2CCOCC2)nc2c1c(=O)[nH]c(=O)n2C | 3.43
COc1ccc2nc(C)cc(N/N=C/c3cccc(OC)c3O)c2c1 | -13
CCOC(=O)Cc1nnc(NC(=O)COc2ccc(C)cc2)s1 | 5.07
O=C(CCNC(=O)c1ccc([N+](=O)[O-])cc1)NCCc1ccc(Cl)cc1 | -40.4
CC(C)(C)OC(=O)NCCCC[C@H](NC(=O)c1nc[nH]c1C(=O)NC(c1ccccc1)c1ccccc1)C(=O)OC(C)(C)C | 8.48
O=C(Cc1c(Cl)cccc1Cl)OCC(=O)N1CCN(C(=O)c2ccco2)CC1 | -14.9
NS(=O)(=O)c1ccc(CCNC(=O)/C=C/c2cccc([N+](=O)[O-])c2)cc1 | -13.7
CC1=C(C(=O)OCCc2ccccc2)C(c2ccsc2)NC(=O)N1C (stereo not shown) | -10.9
CCCCCCCCn1c(=O)c(C(=O)OCC)c(O)c2ccccc21 | 14.5
CCOC(=O)C(CSCc1ccccc1)NC(=O)OC(C)(C)C (stereo not shown) | -14.8
COc1ccc(NS(=O)(=O)c2cccc(C(=O)N3CCCCCCC3)c2)cc1 | -28.9
Cc1cccc(CC2SC(N)=NC2=O)c1.Cl (stereo not shown) | 19.9
C=CCc1ccc(OCCn2cncn2)c(OC)c1 | 7.93
CC(C)C(=O)Nc1ccc2c(c1)nc(CCN1CCN(c3ccccc3)CC1)n2C | -40.4
CCc1ccc(S(=O)(=O)NCCc2cn3cccc(C)c3n2)s1 | -16.2
Cc1cccc(C(=O)Oc2ccc(/C=N/NC(=O)c3ccncc3)cc2)c1 | 3.1
CCc1ccccc1NC(=O)C(Cc1cccc(OC)c1OC)c1nn[nH]n1 (stereo not shown) | 7.41
CC(=O)COc1ccc2c3c(c(=O)oc2c1C)CCCCC3 | -8.54
Cc1ccc(-c2cc(-c3ccccc3Cl)c(C#N)c(N)n2)o1 | 3.05
COc1ccc(S(=O)(=O)Cc2ccc(C(=O)NCC(OC)OC)o2)cc1 | 17.4
CCCC1S/C(=N/N=C/c2ccc(C)cc2)N(Cc2ccc(OC)cc2)C1=O (stereo not shown) | 9.81
CC(=O)N1CCN(Cc2nc3cc(NC(=O)c4ccc(Cl)cc4)ccc3n2C)CC1 | -65.8

Compound | hERG current change (%, negative = inhibition) at 10uM [%]
COc1ccc(S(=O)(=O)N2CCN(C(C)C(=O)Nc3ccc(C(C)C)cc3)CC2)cc1 (stereo not shown) | -20.6
Cc1ccc(-c2nn(-c3ccccc3)cc2/C=C2\SC(=S)N(CCCCCC(=O)O)C2=O)o1 | 15.1
CCOCCCNC(=O)c1cn(CC)c2ccc(S(=O)(=O)N(C)C3CCCCC3)cc2c1=O | -55.7
COc1ccc(S(=O)(=O)NCc2ccccn2)cc1Br | 12.5
Cc1cccc(C(=O)N2CCN=C2SCc2ccc([N+](=O)[O-])cc2)c1 | -51.9
COc1ccc(-c2cc3ccccc3n2CC(O)CN2CCC(C)CC2)cc1.O=C(O)C(=O)O (stereo not shown) | -77
COc1ccccc1NC(=O)CCS(=O)(=O)c1ccc2c(c1)NC(=O)C(C)S2 (stereo not shown) | -4.76
CCN(CC)CCCNC(=O)c1cc2c(-c3cccc(OC)c3)nn(C)c2s1 | -44.7
CCCOc1ccc(C(=O)N2CCCc3ccccc32)cc1 | -26
CSc1nc(N2CCOCC2)cc(N2CCOCC2)n1 | 7.09
CCN(CC)CCNCc1cc(Cl)c(OCC(=O)Nc2ccccc2)c(OC)c1.Cl | -62.5
Cc1cc(C)c2c(=O)n(CC(=O)NCCCN3CCN(c4ccccc4F)CC3)sc2n1 | -55.3
C=CCNc1oc(-c2ccco2)nc1S(=O)(=O)c1ccccc1 | -4.58
Cc1ccc(CC(CC(=O)Nc2cccc(C(F)(F)F)c2)C(=O)O)cc1 (stereo not shown) | 18
CCC1(C(=O)OC)NC(c2ccco2)C2C(=O)N(c3ccc(F)cc3)C(=O)C21 (stereo not shown) | 6.75
O=[N+]([O-])c1ccc(N2CCOCC2)c2cccnc12 | -25
CCCn1c(NCc2cccc(OC)c2OC)nc2ccccc21 | -13.9
O=C1C(Oc2ccc(Cl)cc2)C(c2ccc3c(c2)OCO3)N1CC1CCCO1 (stereo not shown) | -28.3
O=C(CSc1ccc(Cl)cc1)N1CCN(c2ncc(C(F)(F)F)cc2Cl)CC1 | -26
